# PubChem BioAssay
# “And” between values parts separate entries of the source, which are not always exact repeats. Equal entries are not always repeated. Inconclusive results are not listed. The source made the active and inactive calls. Unless noted, how the calls were made is not given here.
# Columns and labels:
# [1] = protection against mutant huntingtin cytotoxicity, PC12 cells, LDH release (AID 1610); settings: PC12 mutant huntingtin toxicity, final LDH at 4 uM, stronger effect = lower value
# [2] = circadian clock period modulators, cell-based, LOPAC library, luminescence reporter (AID 2774); settings: circadian reporter cells, at 7 µM, actives lie on both sides;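 further: values are relative to mean of DMSO wells on each plate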
# [3] = hESC survival regulators, cell-based (AID 493140); settings: human embryonic stem cell survival screen; stronger effect = higher value;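 further: cells exposed to compounds for four days before counting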
# [4] = kinase inhibitors against Plasmodium liver-stage infection, cell-based, known kinase inhibitor set, luminescence, hepatoma host viability (AID 624392); settings: Plasmodium liver stage in hepatoma cells, luciferase luminescence, concentration not given here; liver cell % of control: measured here: host liver cell viability; parasite % of control: stronger effect = lower value;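 further: infected cells incubated roughly two days before readout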
# [5] = HD-MB03 medulloblastoma cell growth inhibition, synergistic combos for chromothripsis tumors, BGB or cisplatin IC20 combos (AID 1671455; in the data active means inhibition above about 83%;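 further: 0% = vehicle DMSO and 100% = high DMSO as cytotoxic control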); settings: HD-MB03 medulloblastoma cells, stronger effect = higher value
# [6] = UWB1.289 ovarian carcinoma cell growth inhibition, synergistic combos for chromothripsis tumors, BGB or cisplatin combos (AID 1671456; in the data active means inhibition above about 80%;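 further: cells exposed to compound for four days; 0% = vehicle DMSO and 100% = killing by high DMSO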); settings: UWB1.289 ovarian carcinoma cells, stronger effect = higher value
# [7] = LFS_MB_2R medulloblastoma cell growth inhibition, synergistic combos for chromothripsis tumors, cisplatin combos (AID 1671457; in the data active means inhibition above about 80%;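 further: cells exposed to compound for four days before readout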); settings: LFS_MB_2R medulloblastoma cells, stronger effect = higher value
# [8] = UWB1.289_BRCA1 ovarian cancer growth, cell-based, BGB or cisplatin combinations (AID 1671459; in the data active means inhibition above about 80%); settings: UWB1.289 BRCA1 ovarian carcinoma, drug combinations, stronger effect = higher value
# [9] = human astrocyte viability loss, single and combined drugs, cytotoxicity control for chromothriptic childhood tumor combination screen, cell-based, BGB or cisplatin IC20 combos (AID 1671460; in the data active means inhibition above about 80%;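 further: cells exposed to compounds for 96 hours before viability readout; 0% = vehicle and 100% = killing control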); settings: Human astrocytes, drug combinations, stronger effect = higher value
# [10] = molecular target: ATP-dependent translocase ABCB1 (Homo sapiens) (UniProt P08183); assay: MDR1 (ABCB1) efflux transporter inhibition, cell-based (AID 377; in the data active means fluorescence slope change above about 50%); settings: MDR1-expressing cells, fluorescent substrate accumulation slope; stronger effect = higher value; concentration not given here
# Sequence of ATP-dependent translocase ABCB1 (Homo sapiens) (P08183 whole entry, looked up): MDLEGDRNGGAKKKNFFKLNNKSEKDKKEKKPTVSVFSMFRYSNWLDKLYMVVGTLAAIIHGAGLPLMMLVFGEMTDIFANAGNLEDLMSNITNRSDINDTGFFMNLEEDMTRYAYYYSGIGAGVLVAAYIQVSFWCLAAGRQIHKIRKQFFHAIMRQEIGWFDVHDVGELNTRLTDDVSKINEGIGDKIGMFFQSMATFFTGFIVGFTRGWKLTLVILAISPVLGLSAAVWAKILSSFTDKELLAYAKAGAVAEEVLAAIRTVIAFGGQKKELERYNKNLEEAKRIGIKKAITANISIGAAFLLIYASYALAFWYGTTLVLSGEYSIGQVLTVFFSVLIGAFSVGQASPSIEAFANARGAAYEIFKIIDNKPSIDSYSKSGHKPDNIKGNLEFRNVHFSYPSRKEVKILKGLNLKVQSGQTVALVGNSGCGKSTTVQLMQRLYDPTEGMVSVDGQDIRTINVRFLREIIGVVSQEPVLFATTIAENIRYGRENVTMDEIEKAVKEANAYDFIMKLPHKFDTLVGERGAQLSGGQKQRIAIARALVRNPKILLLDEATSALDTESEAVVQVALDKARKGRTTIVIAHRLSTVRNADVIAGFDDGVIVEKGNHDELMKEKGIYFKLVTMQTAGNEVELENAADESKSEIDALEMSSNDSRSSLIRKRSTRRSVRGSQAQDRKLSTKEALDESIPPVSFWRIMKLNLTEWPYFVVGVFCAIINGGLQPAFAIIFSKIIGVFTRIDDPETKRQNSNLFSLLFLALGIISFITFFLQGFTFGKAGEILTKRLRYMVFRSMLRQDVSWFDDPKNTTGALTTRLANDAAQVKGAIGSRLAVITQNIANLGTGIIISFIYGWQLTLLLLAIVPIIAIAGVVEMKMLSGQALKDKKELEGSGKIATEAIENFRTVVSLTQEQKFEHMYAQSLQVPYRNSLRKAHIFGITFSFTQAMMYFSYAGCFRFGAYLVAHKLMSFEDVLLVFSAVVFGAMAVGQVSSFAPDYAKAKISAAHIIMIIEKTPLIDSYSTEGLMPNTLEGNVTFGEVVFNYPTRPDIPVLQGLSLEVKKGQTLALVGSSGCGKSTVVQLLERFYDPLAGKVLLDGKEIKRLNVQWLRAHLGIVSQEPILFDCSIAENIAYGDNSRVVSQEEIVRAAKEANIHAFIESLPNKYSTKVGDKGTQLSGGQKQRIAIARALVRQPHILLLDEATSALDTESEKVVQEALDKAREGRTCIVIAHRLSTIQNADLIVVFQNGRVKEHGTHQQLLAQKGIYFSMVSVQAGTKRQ
# [11] = measured here: combo with BGB at IC20, at 0.5 µM
# [12] = measured here: combo with cisplatin at IC20, at 0.5 µM
# [13] = measured here: inhibition with BGB combination, at 0.05 µM
# [14] = measured here: inhibition with cisplatin combination, at 0.05 µM
# [15] = measured here: combination with cisplatin, at 0.5 µM
# [16] = measured here: combination with cisplatin, at 5 µM
# [17] = BGB combination, concentration series, at 5 µM
# [18] = cisplatin combination, concentration series, at 5 µM
# [19] = measured here: combo with BGB IC20, at 0.5 µM
# [20] = measured here: combo with cisplatin IC20, at 0.5 µM
smiles,measurement,setting,value
CC(=O)OCC(=O)[C@@]1(O)[C@H](C)CC2C3CCC4=CC(=O)C=C[C@]4(C)[C@@]3(F)[C@@H](O)C[C@@]21C (some centres undefined),normalised LDH release,[1],0.545
O=C1Nc2ccc(I)cc2/C1=C/c1cc(Br)c(O)c(Br)c1,period change,[2],-0.055 h (inactive)
same,survival,[3],109 (inactive)
O=C(O)c1ccc(-c2c[nH]c3ncc(-c4ccccc4)cc23)cc1C1CCCC1,liver cell % of control,[4],92%
same,parasite % of control,[4],0.113% (active)
CCOC(=O)C1=C(C)NC(=S)NC1c1cccc(O)c1 (centres undefined),period change,[2],0.16 h (inactive)
CCc1c2c(nc3ccc(O)cc13)-c1cc3c(c(=O)n1C2)COC(=O)[C@]3(O)CC,inhibition,[5]; at 0.5 µM,99.5% (active)
same,inhibition,[5]; [11],99.5%
same,inhibition,[5]; [12],99.6%
same,inhibition,[6]; at 0.5 µM,74.5% (inactive)
same,inhibition,[6]; [13],31%
same,inhibition,[6]; [14],49.3%
same,inhibition,[7]; at 0.5 µM,13.2% (inactive)
same,inhibition,[7]; [15],48.9%
same,inhibition,[7]; [16],61.9%
same,inhibition,[8]; [17],102%
same,inhibition,[8]; at 0.5 µM,81.6% (active)
same,inhibition,[8]; [18],105%
same,inhibition,[9]; at 0.5 µM,90.1% (active)
same,inhibition,[9]; [19],94.5%
same,inhibition,[9]; [20],87%
COc1cccc(-c2cc(=O)c3ccccc3o2)c1N,period change,[2],-0.07 h (inactive)
same,survival,[3],106 (inactive)
O=C(O)C1CCCN(CCC=C(c2ccccc2)c2ccccc2)C1 (centres undefined),period change,[2],0.005 h (inactive)
NC(=O)c1ccc2[nH]ccc2c1,liver cell % of control,[4],92.5% and 90.8% and 97.8%
same,parasite % of control,[4],221% (inactive) and 164% (inactive) and 74.7% (inactive)
CCC(C)N(C)C(=O)c1cc2ccccc2c(-c2ccccc2Cl)n1 (centres undefined),period change,[2],0.03 h (inactive)
CS(=O)c1ccc(-c2nc(-c3ccc(F)cc3)c(-c3ccncc3)[nH]2)cc1 (centres undefined),liver cell % of control,[4],87.6% and 90.6% and 97.1%
same,parasite % of control,[4],20.8% (inactive) and 18.7% (inactive) and 25.5% (inactive)
O=c1cc(-c2cccc3c2Sc2ccccc2S3)oc(N2CCOCC2)c1,inhibition,[5]; at 0.5 µM,-12.6% (inactive)
same,inhibition,[5]; [11],-13%
same,inhibition,[5]; [12],-6.59%
same,inhibition,[6]; at 0.5 µM,-9.95% (inactive)
same,inhibition,[6]; [13],-28.4%
same,inhibition,[6]; [14],-10.7%
same,inhibition,[7]; at 0.5 µM,-22.3% (inactive)
same,inhibition,[7]; [15],-27.3%
same,inhibition,[7]; [16],-42.7%
same,inhibition,[8]; [17],-14.2%
same,inhibition,[8]; at 0.5 µM,-17.9% (inactive)
same,inhibition,[8]; [18],-3.21%
same,inhibition,[9]; at 0.5 µM,-40.3% (inactive)
same,inhibition,[9]; [19],-56.7%
same,inhibition,[9]; [20],-32.4%
O=C1NC(=O)C(c2ccccc2[N+](=O)[O-])=C1Nc1ccc(O)c(Cl)c1,period change,[2],0.15 h (inactive)
O=c1[nH]c(-c2ccc(C(F)(F)F)cc2)nc2c1CSCC2,inhibition,[5]; at 0.5 µM,-8.71% (inactive)
same,inhibition,[5]; [11],-15.3%
same,inhibition,[5]; [12],-8.24%
same,inhibition,[6]; at 0.5 µM,-2.17% (inactive)
same,inhibition,[6]; [13],-13.9%
same,inhibition,[6]; [14],-26.3%
same,inhibition,[7]; at 0.5 µM,-7.37% (inactive)
same,inhibition,[7]; [15],-7.07%
same,inhibition,[7]; [16],-6.53%
same,inhibition,[8]; [17],-5.61%
same,inhibition,[8]; at 0.5 µM,0.36% (inactive)
same,inhibition,[8]; [18],7.32%
same,inhibition,[9]; at 0.5 µM,-1.27% (inactive)
same,inhibition,[9]; [19],0.645%
same,inhibition,[9]; [20],-5.26%
CCCCC[C@H](O)/C=C/[C@H]1[C@H](O)CC(=O)[C@@H]1C/C=C\CCCC(=O)O,fluorescence slope change,[10],51% (active)
same,survival,[3],66.5 (inactive)
Oc1ccc(-c2nc(-c3ccc(F)cc3)c(-c3ccncc3)[nH]2)cc1,liver cell % of control,[4],85.2% and 83.2% and 90.8%
same,parasite % of control,[4],14.8% (inactive) and 19.2% (inactive) and 29.9% (inactive)
O=c1ncccn1[C@@H]1O[C@H](CO)[C@@H](O)[C@H]1O,inhibition,[5]; at 0.5 µM,-21.4% (inactive)
same,inhibition,[5]; [11],-26.7%
same,inhibition,[5]; [12],-23%
same,inhibition,[6]; at 0.5 µM,-19.3% (inactive)
same,inhibition,[6]; [13],1.76%
same,inhibition,[6]; [14],-40%
same,inhibition,[7]; at 0.5 µM,-6.18% (inactive)
same,inhibition,[7]; [15],-23.5%
same,inhibition,[7]; [16],-12.7%
same,inhibition,[8]; [17],-30%
same,inhibition,[8]; at 0.5 µM,-19.1% (inactive)
same,inhibition,[8]; [18],-22.8%
same,inhibition,[9]; at 0.5 µM,-3.28% (inactive)
same,inhibition,[9]; [19],-9.39%
same,inhibition,[9]; [20],1.77%
COc1ccccc1N1CCN(CCN2C(=O)CC3(CCCC3)CC2=O)CC1,period change,[2],-0.035 h (inactive)
Cn1cc(C2=C(c3ccc(Cl)cc3Cl)C(=O)NC2=O)c2ccccc21,period change,[2],0.025 h (inactive)
same,liver cell % of control,[4],105% and 92.9% and 90.2%
same,parasite % of control,[4],19.2% (inactive) and 24.2% (inactive) and 47.4% (inactive)
CC(C)(C)n1nc(-c2ccc(Cl)cc2)c2c(N)ncnc21,survival,[3],53.1 (inactive)
O=C1C(SCCO)=C(SCCO)C(=O)c2ccccc21,period change,[2],-0.12 h (inactive)
O=S(=O)(c1cccc2c(Cl)cccc12)N1CCCNCC1,period change,[2],0.09 h (inactive)
same,survival,[3],62 (inactive)
COc1cc(/C=C(\C#N)C(N)=O)cc(CSc2nc3ccccc3s2)c1O,survival,[3],114 (inactive)
COC(=O)c1c(C)[nH]c(C)c1C(=O)c1ccccc1Cc1ccccc1,period change,[2],0.045 h (inactive)
COc1ccc(CCN(C)CCc2ccc(OC)c(OC)c2)cc1OC,period change,[2],0.045 h (inactive)
CCCCCCCC/C=C\CCCCCCCC(N)=O,survival,[3],102 (inactive)
CN(C)CCCn1cc(C2=C(c3c[nH]c4ccccc34)C(=O)NC2=O)c2ccccc21,survival,[3],60.4 (inactive)
COCc1nc2c([nH]1)c(=O)n(C)c(=O)n2CC(C)C,period change,[2],-0.19 h (inactive)
Cc1cccc(C(=O)NCN2CCN(c3ccccc3C#N)CC2)c1,period change,[2],0.095 h (inactive)
N.N.O=C(O)C1(C(=O)O)CCC1.[Pt],inhibition,[5]; at 0.5 µM,-1.12% (inactive) and -17.2% (inactive)
same,inhibition,[5]; [11],0.288% and -20.6%
same,inhibition,[5]; [12],4.09% and -19.6%
same,inhibition,[6]; at 0.5 µM,-2.74% (inactive) and -5.32% (inactive)
same,inhibition,[6]; [13],42.2% and -5.66%
same,inhibition,[6]; [14],-17.5% and -30.7%
same,inhibition,[7]; at 0.5 µM,-25.7% (inactive) and -8.57% (inactive)
same,inhibition,[7]; [15],-29.8% and -25.9%
same,inhibition,[7]; [16],-19% and -16.7%
same,inhibition,[8]; [17],2.03% and 5.93%
same,inhibition,[8]; at 0.5 µM,-15.7% (inactive) and -7.62% (inactive)
same,inhibition,[8]; [18],29.9% and 24.6%
same,inhibition,[9]; at 0.5 µM,-6.9% (inactive) and 14.2% (inactive)
same,inhibition,[9]; [19],-5.7% and 11.6%
same,inhibition,[9]; [20],-6.14% and 19.2%
